# Compound activity (PubChem)
# In the library only some 3.7% were active in any assay of this set; here they are far more common.
# Sm TGR inh: qHTS Assay for the Inhibitors of Schistosoma Mansoni Peroxiredoxins | Schistosoma mansoni thioredoxin glutathione reductase (TGR), Q962Y6 | purified TGR, DTNB reduction, TNB absorbance 405 nm | Potency, µM (doses to about 114 µM), for the others: at the highest dose activity change, negative = inhibition, hits mostly inhibitors | 360,000 tested, 3% active | AID 485364, 2010; also: nearly all actives have a fitted effect of over 60% in size
#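 First, TGR (20 nM dispensed) and NADPH were mixed with compound. Second, a 15 min room-temperature incubation followed. Third, further NADPH and then DTNB were added to start the reaction. Finally, TNB absorbance was monitored kinetically.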
# TbPYK inhibitor: qHTS of Trypanosoma Brucei Inhibitors; pyruvate kinase (Trypanosoma brucei), Q57TT1; TbPYK enzyme, Kinase-Glo Plus ATP luminescence, 45 min; Potency, µM (top dose mostly 76.8 µM), for inactives: at the highest dose activity, negative = inhibition, most hits filed as inhibitors; 410,000 tested, 0.12% active; AID 624173, 2012; also: nearly all actives have a fitted effect of over 50% in size
#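 Luminescence from Kinase-Glo Plus, added after a 45-minute room-temperature reaction, served as the end-point read-out. The enzyme and substrate were preincubated with compound before ADP (130 uM final) initiated turnover. Concentration-effect curves came from normalized qHTS data.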
# RE007 growth inh: qHTS Assay for Inhibitors of the HIV-1 protein Vpr; S. pombe RE007 Vpr strain, BacTiter-Glo ATP luminescence, 24 h; Potency, µM (highest dose often 92.2 µM), inactives show at the highest dose activity change, negative = less growth, usual class: inhibitors; 360,000 tested, 0.21% active; active = well fitted falling curve with a large enough effect; inconclusive = small, poorly fitted or top-dose-only effect; inactive = no such curve, though single readings can be large or run the other way; also: nearly all actives have a fitted effect of over 50% in size
#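 Fission yeast RE007 carrying one integrated HIV-1 vpr copy, seeded at OD 0.01 in PMG+AL medium with 23 nL pinned compound. Grown 24 h at 30 degrees; viability read by BacTiter-Glo luminescence after 5 min.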
# FMDV inh: High Throughput Screening for Foot and Mouth Disease Virus Antivirals; AID 1159524, 2015; Potency, µM (top dose mostly 57.9 µM), for inactives: top-dose activity change, negative = inhibition, usual class: inhibitors; 410,000 tested, 1.2% active; FMDV antiviral cell-based qHTS; calls by dose curve; tested in HEK293T cells; also: read-out not given here; nearly all actives have a fitted effect of over 45% in size
# Numbers without * were called inactive; i = inactive; ? = inconclusive; nt = no result shown; [ ] = remark or other dose. Unless noted, calls follow the shape of the dose curve; as a rule, active = well fitted curve in the direction sought with a large enough effect; inconclusive = small, poorly fitted or top-dose-only effect, or another doubt; inactive = no such curve, though single readings can be large; an effect the other way counts as inactive or inconclusive. % is scaled to controls: 0 for no effect and ±100 for the full control effect; potency is read from the fitted curve at half-maximal effect.
SMILES,Sm TGR inh,TbPYK inhibitor,RE007 growth inh,FMDV inh
N/C(=N/S(=O)(=O)c1ccccc1)c1cccc([N+](=O)[O-])c1,?,3%,11%,3%
CCC1CCCCN1C(=O)Cn1c(=O)n(CCCCCC(=O)NCc2ccc(F)cc2)c(=O)c2sccc21 (centres undefined),-1%,1%,nt,-14%
Cn1c(C(=O)N2CCCC(C(=O)NCCc3ccccc3)C2)cc2sccc21 (centres undefined),-1%,?,5%,nt
COC(=O)c1cc(CNC(=O)c2cccc(N(C)C)c2)cc(NC(=O)c2ccccc2Cl)c1,nt,nt,nt,-3%
Cc1ccc(S(=O)(=O)NN=Cc2ccco2)cc1,nt,1%,17%,106%
COc1ccc(C2=CC(c3cccc(C)c3)n3nnnc3N2)cc1 (centres undefined),-32%,2%,nt,0%
CCOC(=O)[C@]12Cc3c(cc(OC)c(OC)c3OC)[C@H]1N(CCC(=O)OC)C(=O)c1ccccc12,nt,-5%,-18%,?
Cc1ccc(C)c(S(=O)(=O)N2CCN(Cc3cc4c(cc3O)OCO4)CC2)c1,0.63µM*,1%,-20%,-11%
CCOC(=O)C(NC(=O)CCl)(Nc1sc(C)c(CC)c1C#N)C(F)(F)F (centres undefined),16µM*,-3%,-18%,?
N#CCCn1c(=O)c(-c2ccccc2)nc2cnc(Oc3ccccc3)nc21,nt,0%,nt,1%
COC(=O)c1ccc(OC)c(CN2C(=O)N(c3ccc(C(C)=O)cc3)S(=O)(=O)c3ccccc32)c1,?,1%,nt,?
CC(C)(C)OC(=O)N[C@@H](Cc1ccccc1)c1nnc(S(=O)(=O)Cc2ccccc2)o1,0.63µM*,nt,nt,nt
Cc1cc(Cl)ccc1NS(=O)(=O)c1c(C(=O)N2CCCCCC2)c(C)n(C)c1C,-9%,3%,nt,38%
CCn1c2ccccc2c2cc(NC(=O)c3ccc(Br)o3)ccc21,11µM*,-15%,-26%,-21%
COc1ccc(-c2[nH]c(-c3ccccc3)nc2SCC(=O)Nc2ccc3c(c2)OCCO3)cc1,7%,-21%,nt,-10%
Cc1ccc(S(=O)(=O)N(CC(=O)NCCSCc2ccco2)c2ccc(F)cc2)cc1,13µM*,nt,nt,nt
Cc1cccc(OCC(=O)Nc2ccc(N3CCN(C(=O)c4ccccc4)CC3)cc2)c1,3%,-4%,1%,28µM*
CCc1cc(C(=O)NCC2Cc3cc(-c4ccccc4C(C)=O)ccc3O2)no1 (centres undefined),nt,nt,nt,-28%
COc1cccc2cc(C(=O)C3=C(O)C(=O)N(CCN4CCOCC4)C3c3ccc(C)o3)oc12 (centres undefined),28µM*,9%,-6%,12%
COc1cccc(CNC(=O)C(=O)NCC(c2ccco2)S(=O)(=O)c2cccs2)c1 (centres undefined),4µM*,-2%,nt,-29%
COc1ccc(N(Cc2cc(=O)[nH]c3ccccc23)C(=O)CCl)cc1,7.9µM*,3%,5%,20µM*
Cc1cc(C)c(S(=O)(=O)N/N=C/c2ccc([N+](=O)[O-])o2)c(C)c1,7.1µM*,-16%,-26%,-17%
COc1ccc2c(C(=S)N(C)CC(=O)O)cccc2c1C(F)(F)F,nt,-7%,nt,nt
Cc1c(C(c2ccc(O)cc2)c2c(C)n(C)n(-c3ccccc3)c2=O)c(=O)n(-c2ccccc2)n1C,-11%,-25%,0%,-16%
C=CCN=c1scc(-c2ccc3c(c2)NC(=O)CO3)n1/N=C(\C)c1ccccn1,35µM*,3%,6%,18µM*
SMILES,Sm TGR inh,TbPYK inhibitor,RE007 growth inh,FMDV inh
CC(C)C1C(=O)Nc2ccc(S(=O)(=O)NCc3ccc(Cl)cc3)cc21 (centres undefined),3%,-2%,nt,?
Cc1ncc(C[n+]2csc(CCOC(=O)CC34CC5CC(CC(C5)C3)C4)c2C)c(N)n1,45µM*,-3%,i,-17%
O=S(=O)(CCc1ccncc1)Cc1ccc2c3c(cccc13)CC2,40µM*,-1%,1%,-12%
COc1cc(-c2nc(-c3ccc4c(c3)[nH]c(=O)n4C)no2)cc(OC)c1OC,11%,2%,nt,-13%
COc1ccc(OC)c(CCNC(=O)C(C)n2nc(C)c3c(C)n(-c4ccccc4)nc3c2=O)c1 (centres undefined),-5%,7%,-9%,-8%
CCOc1cc(C2C(C(=O)N3CCCCC3)=C(C)NC3=C2C(=O)CCC3)cc(Br)c1O (centres undefined),25µM*,-9%,1%,13%
Cc1oc2ncn(CC(C)C)c(=O)c2c1C(=O)N(Cc1ccccc1)C(C)C,-3%,5%,nt,13%
COc1ccccc1CNC(=O)C1CCCC1,7%,0%,37%,9%
CCOC(=O)c1ccc(N2C(=O)c3n[nH]c(-c4ccco4)c3C2c2ccc(C)cc2)cc1 (centres undefined),-3%,-4%,nt,32µM*
COc1ccc(S(=O)(=O)Cc2ccc(C(=O)N3CCc4ccccc4C3)o2)cc1,20µM*,-14%,-2%,-9%
Cc1ccc(NC(=O)CN2C(=O)COc3ccc(S(=O)(=O)NC4CCCC4)cc32)cc1Cl,0%,-7%,nt,21%
Cc1[nH]c2ccccc2c1/C=N/Nc1cccc(C(=O)O)c1,45µM*,-12%,19%,-20%
O=C(Nc1ccc(Cl)c(S(=O)(=O)N2CCOCC2)c1)c1cn2ccccc2n1,-4%,0%,-6%,20µM*
CC1(C)O[C@H]2[C@@H](O1)[C@@H](C(=O)Nc1ccccc1O)O[C@@H]1OC(C)(C)O[C@@H]12,9%,-1%,nt,19%
COc1ccc(-c2cc3c(nn2)-c2ccccc2C3=O)cc1,0%,?,?,10µM*
O=C(CCCCCn1c(SCc2ccncc2)nc2ccccc2c1=O)NCc1ccco1,45µM*,-8%,7%,0%
Oc1ccc(N=Nc2ccccc2)o1,3.2µM*,-5%,?,?
Cc1c(C(=O)OCc2nc3scc(-c4ccccc4)c3c(=O)[nH]2)cccc1[N+](=O)[O-],0%,-1%,-2%,14µM*
CCOc1ccc(CCNC(=O)c2ccc(CNS(=O)(=O)c3ccccc3)cc2)cc1OCC,-13%,-9%,0%,28µM*
COc1ccc(C(=O)C(CN2CCCC2)c2ccccc2)cc1 (centres undefined),-5%,3%,?,16µM*
O=C(O)CCN1CC2([N+](=O)[O-])C=CC(=O)C([N+](=O)[O-])(C1)C2CC(=O)c1ccccc1 (centres undefined),18µM*,-25%,7%,-14%
COc1ccc(CCNC(=O)CSc2n[nH]c(-c3ccccc3Cl)n2)cc1OC,-1%,-3%,nt,-13%
Cn1c(=O)oc2cc(S(=O)(=O)N3CCC(C(=O)N4CCN(c5ccccc5F)CC4)CC3)ccc21,-3%,-10%,nt,-2%
O=C(O)c1ccc(N=Nc2c(O)ccc3ncccc23)cc1,-29%,-10%,-20%,5.6µM*
